{"source": "paper PMC12864922", "about": "“TDP-43 directly inhibits mRNA accumulation in neurites through modulation of mRNA stability”", "binders": {"B1": {"name": "ENSMUSG00000061578.522|Ksr2 (ssRNA)", "RNA": "GGGAGUUCUACAGUCCGACGAUCGCUUCGAUAUCCGCAUGCUAGGAGCUCUUGCCUAACACACACCAAGCCCCAAGUUCCAUCCCCAGUCCCACACAAACCAGAUAUGAUGGUGUGUGCCUAUGUCCCCCACACACGAGAGAGCUGGAGGCAGGAGGAUCAGAAGUUCAGGGCCAUCCUUAAUCAUACAGUGAGCUUGAGAGCAACCUGGGCUACAUGUGACCCUAAUAACUUUUGUAAAUUCAGCACACUUGGCACCUCACACUCCAUGUCCAUAUACUGCAUGUGCCACACACACACACACCUCUUGCGGUCGCACUAGUGUGGAAUUCUCGGGUGUCAAGG"}, "B2": {"name": "ENSMUSG00000028439.215|Fam219a (ssRNA)", "RNA": "GGGAGUUCUACAGUCCGACGAUCGCUUCGAUAUCCGCAUGCUAACCUGGGUUCUGGUCCCAGCCUCGGCAUUCUCCCUGAGCUCCUAAGCAAUUCCCAGGCUUCUCUAGGGCUUCAGUUCUCACAACUGGAAAAUAAAGAGUAGCUGACAUCACCGACAGAGUCUUUUCAUACCAGAAGGAAUUUCUUCACAGGAGUUUCUGCAAAAGACUAUGACAUCUGUGUGUCUGUGGUCUCACGAGGUACCUGGAGGUGUAUGUGCACGGACAUGGGAAGUACGUGAAGAUUUAUUUCGGGAAAAGUGCUCUUGCGGUCGCACUAGUGUGGAAUUCUCGGGUGUCAAGG"}, "B3": {"name": "ENSMUSG00000022095.99|Fam160b2 (ssRNA)", "RNA": "GGGAGUUCUACAGUCCGACGAUCGCUUCGAUAUCCGCAUGCUAGCCCCCUCUUCCUGCUCUACCCUCCUGGAGGCUGUUGCAAAAUUCCCAACUGCCUCCUGGCAGAGGCCCAAAGUAUGCUCUGCGCCCAGGCGGGGGCAGCUGCUAACAAGAGCCCUGGCGCAGCUGCAGCCAGGGCAGGCGAGAGCCUUGGAGCUGGGUGCCAGGCUCCAGCUCCAGCUCCAGCUGGUUCCUCUCUGGCGCCUUCUGAACCCGUCUCAGCAAGUCCGAAACACCUGGGCAGAGAGGUCAUUGACCAGGGACUCUUGCGGUCGCACUAGUGUGGAAUUCUCGGGUGUCAAGG"}, "B4": {"name": "ENSMUSG00000031028.626|Tub (ssRNA)", "RNA": "GGGAGUUCUACAGUCCGACGAUCGCUUCGAUAUCCGCAUGCUAUUAGGGUAAAUGAAAGUUAGUCCUGGCUCUCAUCACCACCUUUCCUAGCUCAUCACUGUGCCUUCUUUCUUCCCUAAGAAAGACAAUGCACCCCUCUCUUCUGUUCUCCUGCCCCUUCGCCCCCACUGAGGUCCAGGUAGAGCAGAUGAGGCUGAAAUGUAGAGUGUUCUAUAGAGCAUCUCAGUAGCAUAGAAGGAGAAGCCCAGCUCCAACCUCCUGGACCCCAUACUGGUGACCAGCUUGGUGAGGACAGGCAAAAUCUCUUGCGGUCGCACUAGUGUGGAAUUCUCGGGUGUCAAGG"}, "B5": {"name": "ENSMUSG00000004113.212|Cacna1b (ssRNA)", "RNA": "GGGAGUUCUACAGUCCGACGAUCGCUUCGAUAUCCGCAUGCUAGCUCAGAGCAGCACGGGGGCUUGUGUCUUAGGGACAUUGACAGUGUCCAUCAGCAUGUCAGAGAAGCAGCUGUAGUGCCCGUGUUUCUCCCUGAGUCAUGGGUUCUGAAGAAGCCAGAGCGGCACAAUGCGUGCUUGCAUGAGGCACUUUCAGCCUUUUUAAAUCUGACUCUCAGGGAUGGGAUGCCUGCCAAGUAGGGUGUAAUCUCUGUUGUGUUUUUAAAACAACAACAACAAAAUAAAACAAAAAAAAAAAACCUACUCUUGCGGUCGCACUAGUGUGGAAUUCUCGGGUGUCAAGG"}, "B6": {"name": "ENSMUSG00000061578.1091|Ksr2|55:59 (ssRNA)", "RNA": "GGGAGUUCUACAGUCCGACGAUCGCUUCGAUAUCCGCAUGCUACAACCAUGAAAAUAGAGGUUUGUAAUGUACAGAAGGCUGGGGGAGCUUUCAGGGCACACGCCAGUUAUGUACAGAUGUGAAGCUGAGGUCUGAAGGAAAUGGAGGAAGUAGGAAGAUCAGACUGGUUGAAUUAGAAGUCUGUCACUCUAGGUGCUAAGUGACCUUGGACCCAGUCAGUUCUUGGAUUUCUGUUGUAGCCCAGGCUAGCCUCGAACCCUUGAUCCUCCUGUUCCUGGUAGAGAAACAGCCACUAAAUGGUGCUCUUGCGGUCGCACUAGUGUGGAAUUCUCGGGUGUCAAGG"}, "B7": {"name": "ENSMUSG00000004113.162|Cacna1b (ssRNA)", "RNA": "GGGAGUUCUACAGUCCGACGAUCGCUUCGAUAUCCGCAUGCUAGGUUUUCAGUCACAACACUUUCACUGUUUGUCAUUUCUAUGUAGUUGAUCUAGAAAAAGCAGAAAUCAAAACAGGAAAGGAAAUGUUUGUGUAACUUUAAAAAAAAAGUCAACAUGUAGGAAGGUCUCCAUUUUGCAUUGUUUCUGUGUCUUGUAUGCAAUGUUCCUGUAUGUUUCUACCCUGCCUGGGAUGUCCCCAAUGACCCUGGCUCCUCUGCUCAACCAAGUGCCUGAUCUCUGGCUCUGAGCAUCGUGGAUGAGCUCUUGCGGUCGCACUAGUGUGGAAUUCUCGGGUGUCAAGG"}, "B8": {"name": "ENSMUSG00000029636.179|Wasf3 (ssRNA)", "RNA": "GGGAGUUCUACAGUCCGACGAUCGCUUCGAUAUCCGCAUGCUACCCCUCCUGAAGCACAGCUCUCUUCUCUCCUGUUGUCGGCACAUUUUCAAUUUUAAAAAGUACCUCACAAGAUAAACUUGAUUCAGCCAGUUGCCCGGGCAGAGACCUGACUUCCCCUCUCCUGCCCUGAUCCUUUUUACCAAAUGGCGAUUCCAUAGUCCUGGCUGAGGCAGGGGCUCAAAGUCCAGUGUCUGCUUUGCAAUUCUGGAAGGACAGCUGCUUAUUUAAAUAAGUCUGUGAUAUCCGCAGGCUUGGGUUACCUCUUGCGGUCGCACUAGUGUGGAAUUCUCGGGUGUCAAGG"}, "B9": {"name": "ENSMUSG00000061578.745|Ksr2 (ssRNA)", "RNA": "GGGAGUUCUACAGUCCGACGAUCGCUUCGAUAUCCGCAUGCUACAUCUCUGGCUCUUUGUUUCCACUCUGGCCCAAGUUUGAGUCUCCAUAUGGGCCCUUCCUGUCCUCAUGCCCUGCCUGUCUUCAUUCCACCCAUCCACCCUCCUAAGGAUUGGUCUUGUUCCGAGAGUGAUCCUGGUAACGCCAAGCCUCCCUCUGCCCCUGUGUUGGCUUCUGUGACGGACUACCACACACCAAGAGGUUUUUCACAGUGAAGAUGUAUGCUCUCACCAUCCUACAGAUGCAAAGACCAAACACAAAGUCUCUUGCGGUCGCACUAGUGUGGAAUUCUCGGGUGUCAAGG"}}, "note": "In all, about 9,900 sequences were measured (“r (bound/input frequency ratio)”: median about 0.7, highest 2% from about 6.5 on). The entries come from a sample that favours the highest values as a whole."}
{"molecular_target": "TDP-43 (Homo sapiens, UniProt Q13148 1-414)", "sequence (Q13148 whole entry)": "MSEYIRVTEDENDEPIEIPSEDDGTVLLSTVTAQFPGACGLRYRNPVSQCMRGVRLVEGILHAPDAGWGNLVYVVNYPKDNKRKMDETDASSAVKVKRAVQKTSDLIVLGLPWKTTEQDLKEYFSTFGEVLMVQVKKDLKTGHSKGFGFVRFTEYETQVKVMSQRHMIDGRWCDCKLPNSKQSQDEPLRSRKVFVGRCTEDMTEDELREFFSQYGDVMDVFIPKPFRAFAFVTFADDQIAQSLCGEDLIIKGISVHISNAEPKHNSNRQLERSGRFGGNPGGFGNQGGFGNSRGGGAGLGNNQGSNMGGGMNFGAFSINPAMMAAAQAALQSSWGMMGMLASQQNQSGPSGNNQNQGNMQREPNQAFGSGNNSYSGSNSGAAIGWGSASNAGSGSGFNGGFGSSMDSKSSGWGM", "assay": "RNA Bind-n-Seq with designed 260-mer pool; 25 mM Tris-HCl, 150 mM KCl, 3 mM MgCl2, BSA (printed 500 mg/mL), 20 units/mL SUPERase IN; pH not stated; 500 nM RNA pool, 1 h, 4 C; TDP-43 5, 50, 500 nM; high values mean tight binding", "conditions": "protein: recombinant; tags: SBP (GST cleaved off with PreScission; pGEX-GST-SBP)", "method_in_brief": "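An in vitro-transcribed pool of 260-nt 3′ UTR oligos (500 nM) was incubated for 1 h at 4 °C with recombinant SBP-tagged TDP-43 at 5, 50 or 500 nM held on streptavidin beads. The buffer contained 25 mM Tris-HCl, 150 mM KCl, 3 mM MgCl2, BSA and SUPERase IN. Biotin-eluted bound RNA was sequenced, and binding, R, is each oligo's normalized read abundance in the bound sample over that in input.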"}
{"binder": "B1", "binding signal": "2.82 R (bound/input frequency ratio)"}
{"binder": "B2", "binding signal": "1.67 R (bound/input frequency ratio)"}
{"binder": "B3", "binding signal": "0.917 R (bound/input frequency ratio)"}
{"binder": "B4", "binding signal": "0.915 R (bound/input frequency ratio)"}
{"binder": "B5", "binding signal": "0.697 R (bound/input frequency ratio)"}
{"binder": "B6", "binding signal": "0.848 R (bound/input frequency ratio)"}
{"binder": "B7", "binding signal": "1.13 R (bound/input frequency ratio)"}
{"binder": "B8", "binding signal": "0.495 R (bound/input frequency ratio)"}
{"binder": "B9", "binding signal": "1.1 R (bound/input frequency ratio)"}
